According to PubChem BioAssay (Tox21):
Inconclusive results are not listed. Entries that show only a call come without a potency. Values without a mark were called inactive. Activity calls are given as the source filed them. The call rests on the fitted dose curve; in most records, active means well fitted cell-killing curve with a large enough effect in the repeat runs; inconclusive means weak or mixed curves, or effect the other way; inactive means flat fitted curve, though single readings scatter.

Assay: cAMP Responsive Elements (CRE) small molecule agonists, cell-based qHTS assay: qHTS cell viability counter screen (AID 2060914);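 further: viability read after 3 h of compound exposure; nearly all actives have a fitted effect of over 50% in size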
Conditions: CRE-bla HEK293T viability, CellTiter-Glo luminescence, 5 h; series mostly up to 92.4 µM
Summary of the method: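 CRE-bla HEK 293T cells, plated 18 h at 37 °C, were exposed to compounds for 3 h at 37 °C/5% CO2. Viability was then measured in the same wells by CellTiter-Glo luminescence after 30 min at room temperature.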

| Structure (SMILES) | Potency | activity change, negative = cytotoxicity |
| --- | --- | --- |
| COc1cc2c(cc1OC)-c1cc3ccc(OC)c(OC)c3c[n+]1CC2 | inactive | – |
| NS(=O)(=O)c1cc2c(cc1Cl)NC(CC1CCCC1)NS2(=O)=O (stereo unspecified) | inactive | – |
| CC1CCC(C(C)CS)CC1S (stereo unspecified) | inactive | – |
| CC(=O)OCC[N+](C)(C)C | inactive | – |
| CCc1ccccc1CC | inactive | – |
| Cc1nc(C)nc(N2C[C@@H](C)N(c3ccnc([C@@H](C)O)n3)[C@@H](C)C2)n1 | inactive | – |
| CCCCC(CC)COC(=O)c1ccc(C(=O)OCC(CC)CCCC)cc1 (stereo unspecified) | inactive | – |
| COc1cc2c(Nc3ccc(Br)cc3F)ncnc2cc1OCC1CCN(C)CC1 | inactive | – |
| Cc1cc(C)c(C)cc1C | inactive | – |
| C[C@@H]1CN(c2c(F)c(N)c3c(=O)c(C(=O)O)cn(C4CC4)c3c2F)C[C@H](C)N1 | – | -0.413% [at 18.9 µM] |
| Cc1cc(C)n(CO)n1 | inactive | – |
| Cc1cc(N)n(-c2ccccc2)n1 | inactive | – |
| CC(C)(C)c1n[nH]c(=S)n(N)c1=O | inactive | – |
| CCCCCCCCCCCCCCBr | inactive | – |
| Nc1c2c(nc3c1CCC3)CCCC2 | inactive | – |
| O=C1CN(/N=C/c2ccc([N+](=O)[O-])o2)C(=O)N1 | inactive | – |
| C=C(C)CS(=O)(=O)O | inactive | – |
| CCN(CC)CCSC(=O)C(c1ccccc1)c1ccccc1 | inactive | – |
| Cc1c(I)c(=O)n(-c2ccccc2)n1C | inactive | – |
| CC(C)(C)c1cc(CCC(=O)OCCSCCOC(=O)CCc2cc(C(C)(C)C)c(O)c(C(C)(C)C)c2)cc(C(C)(C)C)c1O | inactive | – |
| O=C1N(c2ccccc2)c2ccccc2C1(Cc1ccncc1)Cc1ccncc1 | inactive | – |
